Where “and” joins values, the source holds several entries; their conditions need not be identical. Equal entries are not always repeated. Out of some 220,000 compounds screened, about 2,600 (1.2%) were called active. This is one part of a sample in which actives are shown more often than they occur. Values without a mark were called inactive.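 Rule for the calls: active = activation above the mean of all tested compounds plus 3 SD, set per screening run (cut at about 8.8% in these data); inactive = the rest.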
What follows are molecules tested against Wee1-like protein kinase (Homo sapiens) (UniProt P30291) (assay: compounds stabilizing Wee1-luciferase fusion – cell-based, HeLa, Wee1K328M-luciferase, luminescence, primary screen (AID 1321;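 note: cells exposed to compound for 20 h before luminescence read; 0% = DMSO alone and 100% = MG132 at 30 µM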)). Settings: HeLa Luc-Wee1K328M stability, at 5 µM, hits give high values, 100% = proteasome inhibitor MG132 effect.

Row | SMILES | reporter increase
1 | CC(C)=C1SC(N2CCN(c3ccc(C)c(Cl)c3)CC2)=NC1=O | -2.39%
2 | O=C(c1cc(COc2c(F)cccc2F)on1)N1CCSCC1 | -0.41%
3 | O=C(N/N=C/c1ccc(OCc2ccccc2)cc1)c1ccc(O)cc1 | -1.31%
4 | Cc1ccccc1Nc1nc(N)nc(CSc2ccccc2)n1 | 5.12%
5 | Cc1ccc(NC(=O)CSCC(=O)NC2CCCCC2)cc1 | 0.26%
6 | Cc1ccc(S(=O)(=O)/N=C(/Nc2ccccn2)c2ccc(Cl)cc2)cc1 | 11.1% (active)
7 | Cc1cc(C)c2c(n1)nn1c(-n3ccnc3)cc(C)nc21 | 2.99%
8 | CCOc1cc2[nH]c(=S)n(Cc3ccc(C(=O)NCCOC)cc3)c(=O)c2cc1OCC | -1.62%
9 | CCOC(=O)C/C(C)=N\Nc1ccc([N+](=O)[O-])cc1[N+](=O)[O-] | -1.73%
10 | CCCNC(=O)NCc1ccc(N2CCCC2=O)cc1 | 10.3% (active)
11 | CC(C)(C)c1ccc(C(=O)NCc2nnc(SCC(=O)N3CCCc4ccccc43)n2-c2ccccc2)cc1 | 9.34% (active)
12 | COc1ccc(-c2cc(C(=O)NCCCn3ccnc3)no2)cc1 | -0.75%
13 | CC(C)c1ccc(C(=O)NCCCc2ccccc2)cc1 | -2.16%
14 | CC(C)OC(=O)c1sc2nc3c(cc2c1N)C(=O)CCC3 | 11.6% (active)
15 | Nc1c(C(=O)NCc2ccccc2)sc2nc3c(cc12)C(=O)CCC3 | 2.8%
16 | Cc1ccc(NNC(=O)c2c(F)cccc2Cl)cc1Cl | 0.76%
17 | COc1ccccc1-n1cn[nH]c1=S | -1.47%
18 | O=C(Cc1ccc(F)cc1)NC1CCCC1 | -1.42%
19 | Brc1ccc(-c2n(-c3ccccn3)c3ccccc3[n+]2-c2ccccn2)cc1 | 3.34%
20 | CC(C)=NN1C(=O)c2ccccc2NC1(C)C | 2.65%
21 | Fc1ccc(COc2cccc(-c3n[nH]c(=S)o3)c2)cc1 | -0.05%
22 | COCCn1c(=O)[nH]c(=O)c2cc(C(=O)c3cc(OC)ccc3O)cnc21 | 0.11%
23 | CCOc1ccc(CN(Cc2ccco2)C(c2cccs2)c2nnnn2C(C)(C)C)cc1 (stereo unspecified) | 9.99% (active)
24 | CCOC(=O)C1CCN(c2c(Nc3cc(C)cc(C)c3)c(=O)c2=O)CC1 | -2.25%

Row | SMILES | reporter increase
25 | COc1cc(C(F)(F)F)c(C(=O)N(C)c2ccc(Cl)cc2)cn1 | -1.97%
26 | Brc1ccc2nc(N3CCCC3)sc2c1 | 18.3% (active)
27 | COc1ccc(/C=N/NC(=O)CNC(=O)c2ccc(S(=O)(=O)N3CCCC3)cc2)c(OC)c1 | 0.74%
28 | CC(NC(=O)C(C)(C)C)C(c1cccs1)N1CCN(Cc2ccccc2)CC1 (stereo unspecified) | -2.56%
29 | Cn1nnnc1SCC(=O)N1CCN(Cc2ccccc2)CC1 | 1.62%
30 | CCOC(=O)[C@H]1CCC[C@@H](NS(=O)(=O)c2ccc(NC(C)=O)cc2)C1 | 0.32%
31 | Cc1nc2cc(NC(=O)Nc3cccc(F)c3)ccc2n1C | -1.84%
32 | O=C(O)CCCCc1nc2ccccc2s1 | 1.81%
33 | C/C(CC(=O)NC(C)c1ccccc1)=N\NC(N)=S (stereo unspecified) | -1.77%
34 | CCOC(=O)c1nnn2c3ccccc3c(=O)n(C)c12 | -0.3%
35 | OCCNc1nc2ccccc2n1-c1ncnc2sc3c(c12)CCC3 | 13.6% (active)
36 | CCC(C)NC(=O)C1c2ccccc2Oc2ccccc21 (stereo unspecified) | 2.05%
37 | Cc1ccc(-c2noc(CN3CCN(Cc4ccccc4)CC3)n2)cc1 | 0.1%
38 | CCOc1ccc(N2C(=O)CC(N(CCc3ccc(OC)c(OC)c3)C(=S)Nc3ccccc3)C2=O)cc1 (stereo unspecified) | 10.8% (active)
39 | CC(=O)Nc1ccc(S(=O)(=O)Nc2nc(-c3ccc(C(C)(C)C)cc3)cs2)cc1 | 3.64%
40 | COc1ccc(-c2csc(NC3OC(=O)c4ccccc43)n2)cc1 (stereo unspecified) | 1.6%
41 | O=C(O)Cc1csc(NC(=O)CSc2nnnn2-c2ccc(O)cc2)n1 | -2.13%
42 | COc1ccc(-c2nn(C)c(=O)c3ccccc23)cc1CNC(=O)C1CCCCC1 | 0.26%
43 | c1c2c(cc3sc(N4CCCCC4)nc13)OCCO2 | -3.23%
44 | Cc1cc(C)c2nc(NC(=O)c3ccc4c(c3)OCO4)sc2c1 | -0.87%
45 | COc1cccc(N(CC(=O)Nc2cccc(F)c2)S(C)(=O)=O)c1 | 8.9% (active)
46 | O=c1cc(CSc2ccccn2)nc(N2CCN(c3ccccc3)CC2)[nH]1 | 10.3% (active)
47 | Cc1cc(C(=O)NNC(=S)Nc2ccccc2C)cs1 | 10.1% (active)
48 | COCCCNC(=O)C1CCN(c2ccc(N3CCOCC3)nn2)CC1 | -2.62%

Row | SMILES | reporter increase
49 | N#C/C(=C/c1ccc(-c2ccccc2[N+](=O)[O-])o1)C(=O)NCCN1CCCCC1 | -2.23%
50 | COc1c(N2CCN(C(=S)Nc3ccccc3F)C(C)C2)c(F)cc2c(=O)c(C(=O)O)cn(C3CC3)c12 (stereo unspecified) | -0.39%
51 | COc1ccc(NC(=O)C2CCC(CNc3c(N4CCCCC4)c(=O)c3=O)CC2)c(OC)c1 (stereo unspecified) | 1.06%
52 | CCn1c2ccccc2c2cc(NC(=O)Nc3ccc([N+](=O)[O-])cc3C)ccc21 | -2.8%
53 | O=C(NCC1CCCO1)c1ccccc1-c1nc(-c2ccccc2Cl)no1 (stereo unspecified) | -0.52%
54 | CN(CC(O)COc1ccc(S(=O)(=O)N2CCOCC2)cc1Cl)C1CCCCC1 (stereo unspecified) | -3.05%
55 | COc1ccc(OCC(=O)OCC(=O)Nc2ccc(S(=O)(=O)N3CCCCC3)cc2)cc1 | -0.17%
56 | CCN(CC(=O)NC(=O)NCc1ccccc1)Cc1nc2ccccc2c(=O)[nH]1 | 10.5% (active)
57 | O=S(=O)(Cc1noc(-c2ccc(OC(F)(F)F)cc2)n1)c1ccc(F)cc1 | 4.61%
58 | Cn1c2ccccc2c2cc(/C=C(\NC(=O)c3ccccc3)C(=O)NCC(=O)O)ccc21 | -0.33%
59 | O=C(N/N=C\c1cc(Br)c(Br)o1)C1COc2ccccc2O1 (stereo unspecified) | 3.79%
60 | N/C(=N\S(=O)(=O)c1cc(C(F)(F)F)cc(C(F)(F)F)c1)c1cccs1 | -2.49%
61 | O=C(O)Cc1csc(-c2cccc(Oc3ccccc3)c2)n1 | 3.33% and -2.75%
62 | O=C(CN1CCSCC1)N/N=C/c1ccc(Cl)cc1 | 2.89%
63 | CCCOC(=O)c1cc2ccccc2oc1=O | -1.59%
64 | COc1ccc2oc(=O)c(C(=O)N3CCN(c4ccccc4F)CC3)cc2c1 | -2.32%
65 | COc1cc(CC(=O)N/N=C/c2ccccc2)c([N+](=O)[O-])cc1OC | 10.2% (active)
66 | O=C(CNCc1ccc(F)cc1)Nc1ccccc1-c1ccccc1 | 11.8% (active)
67 | CSc1nc2ccc(NC(=O)c3c(F)cccc3F)cc2s1 | 4.29%
68 | CCn1c(C(C)C)n[nH]c1=S | 18.6% (active)
69 | CCOC(=O)C1CCN(C(c2cc3cc(C)cc(C)c3[nH]c2=O)c2nnnn2C2CCCCC2)CC1 (stereo unspecified) | 1.1%
70 | Cc1cccc(C(=O)NC(=S)N2CCN(c3ccc([N+](=O)[O-])cc3)CC2)c1 | -1.67%
71 | O=C(CCS(=O)(=O)c1ccccc1Cl)Nc1ccc(S(=O)(=O)Nc2ncccn2)cc1 | -2.3%
72 | CSCCC(NS(=O)(=O)c1ccc2c(c1)oc(=O)n2C)C(=O)NCc1ccccc1 (stereo unspecified) | 5.59%

Row | SMILES | reporter increase
73 | OCCC1CN(Cc2ccc(Oc3ncccn3)cc2)CCN1CCc1ccccc1 (stereo unspecified) | -0.52%
74 | Cc1cccc2c(=O)n3c(nc12)CCCCC3 | -0.11%
75 | CN(C)CCCN(Cc1cc2cc3c(cc2[nH]c1=O)OCCO3)C(=O)NC1CCCCC1 | -1.12%
76 | Cc1cc(=O)[nH]c(SCC(=O)N2c3ccccc3CC2C)n1 (stereo unspecified) | -2.08%
77 | CCOC(=O)c1ccc(NC(=O)C2CC(=O)Nc3nc4ccccc4n32)cc1 (stereo unspecified) | -0.26%
78 | NC1=NC(=O)C(Cc2cccc(Cl)c2Cl)S1 (stereo unspecified) | 9.04% (active)
79 | CCC1(C)Cc2c(sc3nc(SC)[nH]c(=O)c23)CO1 (stereo unspecified) | -2.99%
80 | CCC(C)(C)NC(=O)C(c1ccccn1)N(C(=O)c1csnn1)c1ccccc1 (stereo unspecified) | 1.04%
81 | CCN(CC)S(=O)(=O)c1ccc(NC(=O)CN(c2cccc(F)c2)S(C)(=O)=O)cc1 | -1.26%
82 | COC(=O)c1ccccc1NS(=O)(=O)c1ccc2[nH]c(=O)[nH]c2c1 | -1.86%
83 | CCOP(=O)(OCC)C(Nc1cccc(C)c1)c1ccc(F)cc1 (stereo unspecified) | 10.8% (active)
84 | NS(=O)(=O)c1ccc(CNC(=O)c2cnccn2)cc1 | 3.73%
85 | CC(C)c1cc(CN2CCOCC2)cc(C(C)C)c1O | 1.64%
86 | CCOc1ncccc1C(=O)OCC(=O)NC1CC1 | -1.43%
87 | CC(=O)c1ccc(NC(=O)C2CC(=O)Nc3nc4ccccc4n32)cc1 (stereo unspecified) | 11.6% (active)
88 | Cc1ccc(CN(C)CC(=O)Nc2cccc([N+](=O)[O-])c2)o1 | 8.93% (active)
89 | C/C(=N\Nc1cccc(C(=O)O)c1)c1ccc2c(c1)Nc1ccccc1S2 | 2.58%
90 | Cc1ccc(C(=O)NNc2ncnc3ccccc23)cc1 | -1.2%
91 | Cc1cccc(N2CCN(Cc3nc(C4CC4)no3)CC2)n1 | -3.23%
92 | CN(C(=O)COC(=O)c1cc(-c2ccco2)nc2ccccc12)C1CCS(=O)(=O)C1 (stereo unspecified) | -1.15%
93 | Cc1cc(NC(=O)OC(C)C)ccc1-c1ccc(NC(=O)OC(C)C)cc1C | 0.84%
94 | Cc1ccc(NC(=O)/C(=C\c2ccccc2)NC(=O)c2ccco2)cc1 | 2.36%
95 | O=C(Nc1ccccc1N1CCOCC1)c1csc2c1CCCC2 | -0.73%
96 | COc1cccc(-n2c(=S)[nH]c3c(oc4ccccc43)c2=O)c1 | 5.9%
